Measured values from PubChem BioAssay (NCI).
This is part of a sample that, as a whole, favours compounds with a hit. Of some 83,000 tested, about 20% had one in any assay.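 Percent growth is the endpoint: 0 to 100 indicates growth inhibition (40 means 60% inhibition), 0 means no net growth, and negative values indicate cell death.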 Active and inactive are the calls of the source. The calls were made as follows: active = growth percent below 10; inactive = the rest.

tested on: NCI-H23 lung; experiment: NCI-60 one-dose screen, 48 h (100 = growth as untreated, 0 = no growth, -100 = all killed); details: 10 µM unless noted

Row | SMILES | growth
1 | Fc1ccc(N/N=C/c2ccc(-n3cccn3)cc2)cc1 | 90.7% (inactive)
2 | COc1cc(F)c(-c2nc3c(C)cccc3n2Cc2c(F)cccc2F)c(F)c1 | 79.8% (inactive)
3 | Cc1nc(C)c(C)nc1C | 102% (inactive)
4 | Oc1ccc(CNNc2ccnc3c(O)cccc23)c2cccnc12 | 31.6% (inactive)
5 | N#Cc1ccc(N2Cc3cc(Cl)ccc3OC3=C2C(=O)N(Cc2ccccc2)C3=O)cc1 | 10.8% (inactive)
6 | CC(=O)OCC1SC(OC(C)=O)C(NC(=O)/C=C/CCl)C(OC(C)=O)C1OC(C)=O (stereo not drawn) | 99.7% (inactive)
7 | S=C(Nc1ccccc1)c1ccccn1 | 87.5% (inactive)
8 | COc1cc(C(C)c2ccc3c(ccn3C)c2)cc(OC)c1OC (stereo not drawn) | 29.3% (inactive)
9 | COc1cc(C2=NN(C(C)=O)C(c3cccc(Nc4ccnc5cc(C(F)(F)F)ccc45)c3)C2)cc(OC)c1OC (stereo not drawn) | 62.8% (inactive)
10 | CC(C)CSc1nc(Nc2ccccc2)c(C#N)c(-c2ccc(F)cc2)n1 | 38.7% (inactive)
11 | C[C@H]1[C@H](C)CC[C@]2(C(=O)OCCCC[P+](c3ccccc3)(c3ccccc3)c3ccccc3)CC[C@]3(C)C(=CC[C@@H]4[C@@]5(C)CC[C@H](OC(=O)C(Cl)Cl)C(C)(C)[C@@H]5CC[C@]43C)[C@H]12 | -48.3% (active)
12 | CC(/C=C/c1ccccc1)=N/NC(=O)c1ccncc1 | 98.2% (inactive)
13 | O=C(O)c1cn(C2CC2)c2cc(N3CCN(C(=O)CSc4nnc(-c5ccc(Cl)cc5)n4-c4ccccc4)CC3)c(F)cc2c1=O | 96.2% (inactive)
14 | C1=CC2=CC=C3C=CC=C4C(c5nc6c7ccccc7c7ccccc7c6[nH]5)=CC(=C1)C2C34 (stereo not drawn) | 98.1% (inactive)
15 | Nc1c(C(=O)Nc2ccccc2)sc2nc3c(cc12)CN(C(=O)OCc1ccccc1)CC3 | 62.6% (inactive)
16 | Cc1cccc(C)c1NC(=O)CN(CC(C)C)CC(O)COc1ccccc1 (stereo not drawn) | 86% (inactive)
17 | C=C(C)[C@@H]1CCC=C2CC[C@]3(C)[C@H](CC[C@@H]4[C@@]5(C)CCCNC(C)(C)[C@@H]5CC[C@]43C)[C@H]21 | 66.5% (inactive)
18 | COC(=O)/C=C/c1cc(OC(C)=O)c2c(c1)C(C(=O)OC)C(c1ccc(OC(C)=O)c(OC(C)=O)c1)O2 (stereo not drawn) | 21.3% (inactive)
19 | COc1ccc(-c2[nH]c3ccccc3c2C=C(C#N)C#N)cc1 | 2.52% (active)
20 | COc1ccc(-c2nnc(N3CCN(C(=O)CN4CCN(c5ccccc5)CC4)CC3)nc2-c2ccc(OC)cc2)cc1 | 48.3% (inactive)
21 | O=c1[nH]c2ccccc2cc1-c1nc2ccc(Cl)cc2[nH]1 | 53.5% (inactive)
22 | O=C(NC[C@H](O)CN1CCc2ccccc2C1)c1cc(NC2COC2)ncn1 | 99.7% (inactive)
23 | COC1=CC2C=C(C3N(c4ccccc4)NC(=O)[C@@H]4CCCN34)C(=O)NC2C=C1 (stereo partly drawn) | 89.7% (inactive)
24 | C#C[C@@]1(O)[C@@H](CO)O[C@@H](n2cc(-c3ccco3)c3c(N)ncnc32)[C@@H]1O | 78.6% (inactive)
25 | Cc1[nH]c(N=Nc2ccccc2)nc1N=Nc1ccccc1 | 36.3% (inactive)
26 | COc1ccc(Nc2nc(SCC(C)C)nc(-c3ccc(F)cc3)c2C#N)cc1 | 79.1% (inactive)

tested on: NCI-H226 lung; experiment: as above; details: 10 µM unless noted

Row | SMILES | growth
27 | O=C(Nc1ccc2ncnc(Nc3cccc(C(F)(F)F)c3)c2c1)c1cccs1 | 67.6% (inactive)
28 | O=C1[C@@H](OS(=O)(=O)CC(F)(F)F)[C@H](c2ccc(F)cn2)N1c1cc2c3ccccc3ccc2c2ccccc12 | 92.3% (inactive)
29 | COc1cc2cc(c1Cl)N(C)C(=O)C[C@H](OC(=O)[C@H](C)N(C)C(=O)CCS)C[C@]1(C)O[C@H]1[C@H](C)[C@@H]1C[C@@](O)(NC(=O)O1)[C@H](OC)/C=C/C=C(\C)C2 | 69.5% (inactive)
30 | COc1cc(/C=C/C(=O)c2cccs2)ccc1OCc1ccc(Cl)nc1 | 86.8% (inactive)
31 | COc1cc(/C=C/C(=O)/C=C/c2cc3ccc(Cl)cc3[nH]c2=O)ccc1O | 80.1% (inactive)
32 | COc1ccc(/C=C/C(=O)/C=C(/C=C/c2ccc(OC)c(OC)c2)OB(F)F)cc1OC | 57.1% (inactive)
33 | COc1cc(/C=C/C(=O)/C=C/c2cc3ccc(Cl)cc3n(Cc3ccccc3)c2=O)ccc1O | -6.08% (active)
34 | C=C(C)[C@@H]1CC[C@]2(C(=O)OCCCC[P+](c3ccccc3)(c3ccccc3)c3ccccc3)CC[C@]3(C)[C@H](CC[C@@H]4[C@@]5(C)CC[C@H](OC(=O)C(Cl)Cl)C(C)(C)[C@@H]5CC[C@]43C)[C@@H]12 | -78.5% (active)
35 | COc1ccc(C(=S)c2cc(OC)c(OC)c(OC)c2)cc1OC(=O)CCl | 103% (inactive)
36 | CNCc1cccc2c1OCCOCCOCCN(CCN1CCOCC1)S(=O)(=O)c1ccc(cc1)-c1cnc(N)c(n1)C(=O)N2 | 78.4% (inactive)
37 | COc1ccc2[nH]c(=O)c(/C=C/C(=O)/C=C/c3ccc(O)c(OC)c3)cc2c1 | 36.8% (inactive)
38 | Fc1ccc(N/N=C/c2ccc(-n3cccn3)cc2)cc1 | 92.3% (inactive)
39 | COc1cc(F)c(-c2nc3c(C)cccc3n2Cc2c(F)cccc2F)c(F)c1 | 88.7% (inactive)
40 | Cc1nc(C)c(C)nc1C | 104% (inactive)
41 | Oc1ccc(CNNc2ccnc3c(O)cccc23)c2cccnc12 | 86.7% (inactive)
42 | N#Cc1ccc(N2Cc3cc(Cl)ccc3OC3=C2C(=O)N(Cc2ccccc2)C3=O)cc1 | 100% (inactive)
43 | CC(=O)OCC1SC(OC(C)=O)C(NC(=O)/C=C/CCl)C(OC(C)=O)C1OC(C)=O (stereo not drawn) | 103% (inactive)
44 | S=C(Nc1ccccc1)c1ccccn1 | 94.7% (inactive)
45 | COc1cc(C(C)c2ccc3c(ccn3C)c2)cc(OC)c1OC (stereo not drawn) | 67.2% (inactive)

Row | SMILES | growth
46 | COc1cc(C2=NN(C(C)=O)C(c3cccc(Nc4ccnc5cc(C(F)(F)F)ccc45)c3)C2)cc(OC)c1OC (stereo not drawn) | 66.5% (inactive)
47 | CC(C)CSc1nc(Nc2ccccc2)c(C#N)c(-c2ccc(F)cc2)n1 | 6.87% (active)
48 | C[C@H]1[C@H](C)CC[C@]2(C(=O)OCCCC[P+](c3ccccc3)(c3ccccc3)c3ccccc3)CC[C@]3(C)C(=CC[C@@H]4[C@@]5(C)CC[C@H](OC(=O)C(Cl)Cl)C(C)(C)[C@@H]5CC[C@]43C)[C@H]12 | -78.8% (active)
49 | CC(/C=C/c1ccccc1)=N/NC(=O)c1ccncc1 | 104% (inactive)
50 | O=C(O)c1cn(C2CC2)c2cc(N3CCN(C(=O)CSc4nnc(-c5ccc(Cl)cc5)n4-c4ccccc4)CC3)c(F)cc2c1=O | 98.8% (inactive)
51 | C1=CC2=CC=C3C=CC=C4C(c5nc6c7ccccc7c7ccccc7c6[nH]5)=CC(=C1)C2C34 (stereo not drawn) | 23.8% (inactive)
52 | Nc1c(C(=O)Nc2ccccc2)sc2nc3c(cc12)CN(C(=O)OCc1ccccc1)CC3 | 82.7% (inactive)
53 | Cc1cccc(C)c1NC(=O)CN(CC(C)C)CC(O)COc1ccccc1 (stereo not drawn) | 94.9% (inactive)
54 | C=C(C)[C@@H]1CCC=C2CC[C@]3(C)[C@H](CC[C@@H]4[C@@]5(C)CCCNC(C)(C)[C@@H]5CC[C@]43C)[C@H]21 | 104% (inactive)
55 | COC(=O)/C=C/c1cc(OC(C)=O)c2c(c1)C(C(=O)OC)C(c1ccc(OC(C)=O)c(OC(C)=O)c1)O2 (stereo not drawn) | 81.7% (inactive)
56 | COc1ccc(-c2[nH]c3ccccc3c2C=C(C#N)C#N)cc1 | 25.8% (inactive)
57 | COc1ccc(-c2nnc(N3CCN(C(=O)CN4CCN(c5ccccc5)CC4)CC3)nc2-c2ccc(OC)cc2)cc1 | 46.7% (inactive)
58 | O=c1[nH]c2ccccc2cc1-c1nc2ccc(Cl)cc2[nH]1 | 55.2% (inactive)
59 | O=C(NC[C@H](O)CN1CCc2ccccc2C1)c1cc(NC2COC2)ncn1 | 108% (inactive)
60 | COC1=CC2C=C(C3N(c4ccccc4)NC(=O)[C@@H]4CCCN34)C(=O)NC2C=C1 (stereo partly drawn) | 105% (inactive)
61 | C#C[C@@]1(O)[C@@H](CO)O[C@@H](n2cc(-c3ccco3)c3c(N)ncnc32)[C@@H]1O | 70.7% (inactive)
62 | Cc1[nH]c(N=Nc2ccccc2)nc1N=Nc1ccccc1 | 12.7% (inactive)
63 | COc1ccc(Nc2nc(SCC(C)C)nc(-c3ccc(F)cc3)c2C#N)cc1 | 75.1% (inactive)
